The nature of assay [1]: qHTS drug screen for cell cycle checkpoint inhibitors in PARPi-resistant BRCA-mutant ovarian cancer cell lines. (AID 1963452; calls by dose curve). The conditions noted are these: PEO1/OlaR viability, CellTiter-Glo luminescence, 96 h; for Z-AUC: stronger effect = lower value. The gist of the method: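 PEO1, PEO4 and PEO1/OlaR ovarian cancer cells, 600 per well, exposed 96 h at 37C to a dilution series. Viability read by CellTiter-Glo luminescence, normalized to DMSO and empty wells; activity summarized as Z-AUC.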

The nature of assay [2]: qHTS for identification of novel therapeutic agents for treatment of microphthalmiaassociated transcription factor (MiT) renal cell carcinoma (RCC) (AID 1963991; calls by dose curve). The conditions noted are these: CellTiter-Glo, 48 h; for z-score: stronger effect = lower value. The procedure, abridged: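 Curves over 11 concentrations were fitted to CellTiter-Glo luminescence, scaled between empty wells (0%) and DMSO (100%) viability. Cells were UOK109, UOK124 and UOK145 TFE3-fusion RCC lines at 500/well, exposed 48 hours at 37 C.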
(In general: qHTS replaces the single test concentration by a dilution series.)

Assay [3] in a line: qHTS profiling for inhibitors of Plasmodium falciparum proliferation (AID 504749). Also: nearly all actives have a fitted effect of over 60% in size.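 As to activity, negative = inhibition: 0% = DMSO vehicle and full inhibition = artemisinin control.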 The conditions noted are these: P. falciparum in erythrocytes, SYBR Green DNA, 72 h. The procedure, abridged: (§1)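 P. falciparum-infected erythrocytes (0.3% parasitemia, 2.5% hematocrit) incubated with compound 72 h at 37 C, 5% CO2. Parasite DNA detected by SYBR Green after lysis, overnight at room temperature; normalised to 0.29 uM artemisinin and DMSO.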

Assay [4] relates to 3D7. The assay is described as above. The conditions noted are these: P. falciparum in erythrocytes, SYBR Green DNA, 72 h; series mostly up to 28.7 µM. The gist of the method:
as §1

The test system of assay [5] is 7G8. Described as above. The note with it: P. falciparum in erythrocytes, SYBR Green DNA, 72 h; series mostly up to 28.7 µM. The procedure, abridged: as §1
For assay [6], the system named is AA1029. Described as above. The conditions noted are these: P. falciparum in erythrocytes, SYBR Green DNA, 72 h; series mostly up to 28.7 µM. The gist of the method:
as §1

In assay [7] the test system is AS120. Described as above. The note with it: P. falciparum in erythrocytes, SYBR Green DNA, 72 h; series mostly up to 28.7 µM. The gist of the method: as §1
Assay [8] deals with ATS189. The description is as above. The note with it: P. falciparum in erythrocytes, SYBR Green DNA, 72 h; series mostly up to 28.7 µM. The gist of the method: as §1
Assay [9] has as its system ATS95. Described as above. The note with it: P. falciparum in erythrocytes, SYBR Green DNA, 72 h; series mostly up to 28.7 µM. The procedure, abridged: as §1
Assay [10] concerns C2A. The assay is described as above. The note with it: P. falciparum in erythrocytes, SYBR Green DNA, 72 h; series mostly up to 28.7 µM. The procedure, abridged:
as §1

The test system of assay [11] is CP185. The description is as above. The conditions noted are these: P. falciparum in erythrocytes, SYBR Green DNA, 72 h; series mostly up to 28.7 µM. The gist of the method:
as §1

Assay [12] concerns CP191. The description is as above. The note with it: P. falciparum in erythrocytes, SYBR Green DNA, 72 h; series mostly up to 28.7 µM. The gist of the method:
as §1

Assay [13] concerns CP192. Described as above. The note with it: P. falciparum in erythrocytes, SYBR Green DNA, 72 h; series mostly up to 28.7 µM. The procedure, abridged:
as §1

The test system of assay [14] is CP194. The assay is described as above. The note with it: P. falciparum in erythrocytes, SYBR Green DNA, 72 h; series mostly up to 28.7 µM. The gist of the method: as §1
In assay [15] the test system is CP201. The assay is described as above. The conditions noted are these: P. falciparum in erythrocytes, SYBR Green DNA, 72 h; series mostly up to 28.7 µM. The procedure, abridged: as §1
The test system of assay [16] is CP203. The assay is described as above. The note with it: P. falciparum in erythrocytes, SYBR Green DNA, 72 h; series mostly up to 28.7 µM. The procedure, abridged:
as §1

The subject of assay [17] is CP211. The description is as above. The conditions noted are these: P. falciparum in erythrocytes, SYBR Green DNA, 72 h; series mostly up to 28.7 µM. The gist of the method:
as §1

The subject of assay [18] is CP215. Described as above. The note with it: P. falciparum in erythrocytes, SYBR Green DNA, 72 h; series mostly up to 28.7 µM. The gist of the method: as §1
The test system of assay [19] is CP217. Described as above. The note with it: P. falciparum in erythrocytes, SYBR Green DNA, 72 h; series mostly up to 28.7 µM. The gist of the method:
as §1

The subject of assay [20] is CP237. The assay is described as above. The conditions noted are these: P. falciparum in erythrocytes, SYBR Green DNA, 72 h; series mostly up to 28.7 µM. The gist of the method:
as §1

[21] abbreviates: measured here: PEO1 parental Z-AUC.
[22] abbreviates: TFE3-RCC UOK109 viability, measured here: UOK109 Z-AUC.
Where [23] appears, read: TFE3-RCC viability, measured here: UOK124 Z-AUC.
Where [24] appears, read: TFE3-RCC viability, measured here: UOK145 Z-AUC.
Where [25] appears, read: at 28.7 µM (top of the series), parasite line A.
Setting [26] is: at 28.7 µM (top of the series), parasite line B.

Results filed as inconclusive are left out. The source made the active and inactive calls. Unless noted, calls follow the shape of the dose curve; as a rule, active = well fitted inhibition curve with a large enough effect; inconclusive = small, poorly fitted or top-dose-only effect; inactive = flat fitted curve, though single readings scatter.
Potency is read from the fitted curve at half-maximal effect.

Regarding `CC(C)C[C@H](NC(=O)[C@H](CCc1ccccc1)NC(=O)CN1CCOCC1)C(=O)N[C@@H](Cc1ccccc1)C(=O)N[C@@H](CC(C)C)C(=O)[C@@]1(C)CO1`, the Potency in [1] is 0.0098 µM (active); in [2] (TFE3-RCC UOK109 viability, active = Z-AUC below -0.8 in all three lines), 1.48 µM (active). In addition, the figures for the Z-AUC in assay [1] (setting [21]) and in assay [1] (measured here: PEO4 Z-AUC) were -3.02 and -2.77, respectively. Besides, the z-score in assay [2] (setting [22]) was -1.85; in assay [2] (setting [23]) it was -2.71; in [2] (setting [24]), -3.3.

As to `O=S(=O)(O)CCS`, the Z-AUC was 0.603 (inactive) in assay [1], 1.56 in assay [1] (setting [21]) and 1.53 in assay [1] (measured here: PEO4 Z-AUC). Also, the values for the z-score in assay [2] (setting [22]), in assay [2] (setting [23]) and in assay [2] (setting [24]) were -0.566, 1.05 and -0.757, respectively. Also, the values for the activity, negative = inhibition in assay [3] (setting [25]) and in [3] (setting [26]) were 8.7% (inactive) and 5.78% (inactive), respectively. Moreover, the Potency result in assay [4], in assay [5], in assay [6], in assay [7], in assay [8] and in assay [9] was “inactive” throughout. The Potency entry in assay [10], in assay [11], in assay [12], in assay [13], in [14] and in assay [15] was “inactive” throughout. Besides, the Potency result in [16], in assay [17], in [18], in assay [19] and in assay [20] was “inactive” in each case.

On to `CCC(C)(C)c1ccc(CC(C)CN2C[C@@H](C)O[C@@H](C)C2)cc1` (stereo partly specified), for which the Z-AUC in assay [1] was 0.498 (inactive); in assay [1] (setting [21]), 0.321; in [1] (measured here: PEO4 Z-AUC), 0.288. The figures for the z-score in [2] (setting [22]), in [2] (setting [23]) and in [2] (setting [24]) were 0.00856, 0.0457 and 1.19, respectively. For the same molecule, the activity, negative = inhibition in assay [3] (setting [25]) was -5% (inactive); in assay [3] (setting [26]), -10.4% (inactive). Also, in assay [5], the Potency was 10 µM (active). Besides, the Potency result in assay [6], in assay [7], in assay [8], in assay [9], in [10] and in assay [11] was “inactive” in each case. Also, the Potency result in assay [12], in assay [13], in assay [14], in assay [15], in [17] and in assay [18] was “inactive” each time. Moreover, the Potency entry in [19] is “inactive”.

`Nc1nc(N)nc(-c2cc(Cl)ccc2Cl)n1`: the figures for the Z-AUC in assay [1], in assay [1] (setting [21]) and in [1] (measured here: PEO4 Z-AUC) were 0.87 (inactive), 0.667 and 0.862, respectively. For the same molecule, the z-score is 0.0738 in [2] (setting [22]), 0.434 in assay [2] (setting [23]) and 0.276 in assay [2] (setting [24]). Further, the activity, negative = inhibition in assay [3] (setting [25]) was -9.21% (inactive); in assay [3] (setting [26]), -1.76% (inactive). The Potency result in [4], in assay [5], in assay [6], in [7], in assay [8] and in [9] was “inactive” each time. The Potency result in assay [10], in assay [11], in assay [12], in [13], in assay [14] and in assay [15] was “inactive” each time. For the same molecule, the Potency entry in [16], in assay [17], in assay [18], in assay [19] and in [20] was “inactive” in each case.

As to `NC(N)=NC(N)=NCCc1ccccc1`, the figures for the Z-AUC in [1], in assay [1] (setting [21]) and in [1] (measured here: PEO4 Z-AUC) were 1.13 (inactive), 0.288 and 0.483, respectively. Besides, the activity, negative = inhibition in assay [3] (at 12.8 µM (top of the series), parasite line A) was -25.4% (inactive); in [3] (at 12.8 µM (top of the series), parasite line B), -8.82% (inactive); in assay [3] (setting [26]), -17% (inactive). The Potency result in [4], in assay [5], in [6], in assay [7], in [8] and in assay [9] was “inactive” each time. Further, the Potency result in assay [10], in assay [11], in [12], in assay [13], in [14] and in [15] was “inactive” in each case. In addition, the Potency entry in assay [17], in [18], in assay [19] and in assay [20] was “inactive” each time.

For the origin of these results see PubChem BioAssay (NCATS).
